Pf Dd2 inh – P. falciparum Dd2 growth inhibition; SYBR Green, 72 h; hits give low values; activity change, % at 10 µM; actives 2.3% (n = 94,000); in the data active = activity change below about -80%
C diff HTS – blocks growth of Clostridium difficile; growth activity, negative = inhibition, % at 16 µg/mL (by protocol); Clostridium difficile clinical isolate growth, OD600, 24 h; hits give low values; actives 0.25% (n = 86,000); AID 1259249;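 active = mean growth activity at or below -80% and every replicate also at or below -80%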
Of the large screens only hits and unclear results are named; the others gave an inactive call. Only some compounds are listed: those with a hit (about 2.3% of all), similar ones and a draw of the others.

CCCNC(=O)N1CC2(CCN(Cc3ccc(F)cc3)CC2)c2c([nH]c3cc(OC)ccc23)[C@H]1CO	none (no result: C diff HTS)
CC(C)NC(=O)N(C)C[C@H]1Oc2ncc(C#Cc3ccccc3F)cc2C(=O)N([C@H](C)CO)C[C@H]1C	none
C[C@@H]1CCCCO[C@H](CN(C)C(=O)Cc2ccccc2)[C@H](C)CN([C@@H](C)CO)C(=O)c2cc(NC(=O)NC3CCCCC3)ccc2O1	none
CO[C@@H]1CN(C)C(=O)c2ccc(NC(=O)c3nc4ccccc4s3)cc2OC[C@@H](C)N(Cc2ccncc2)C[C@H]1C	Pf Dd2 inh -96.8 (no result: C diff HTS)
COc1ccc(CN(C)C[C@H]2OCCCC[C@H](C)Oc3ccc(NC(=O)Nc4cccc5ccccc45)cc3C(=O)N([C@H](C)CO)C[C@@H]2C)cc1	none
C[C@H](CO)N1C[C@H](C)[C@H](CN(C)Cc2cncnc2)Oc2cc(-c3cccnc3)ccc2S1(=O)=O	none
C[C@H]1CCCCO[C@H](CN(C)C(=O)CCCN(C)C)[C@@H](C)CN([C@@H](C)CO)C(=O)c2cc(NC(=O)Nc3ccc(C(F)(F)F)cc3)ccc2O1	none (no result: C diff HTS)
C[C@@H]1CN([C@@H](C)CO)C(=O)Cc2cc(NC(=O)Nc3ccc(F)cc3)ccc2O[C@H]1CN(C)CC1CCCCC1	Pf Dd2 inh -89
CO[C@H](CN(C)C(=O)c1ccc2c(c1)OCO2)[C@H](C)CN([C@H](C)CO)S(=O)(=O)c1ccccc1	none (no result: C diff HTS)
O=C(C[C@H]1CC[C@H](NC(=O)NC2CCCCC2)[C@H](CO)O1)NCc1ccc(F)cc1	none
CNC[C@H]1Oc2ccc(NC(=O)Nc3c(C)noc3C)cc2C(=O)N([C@@H](C)CO)C[C@@H]1C	none
O=C(c1ccccn1)N1CC2(C1)[C@H](c1ccccc1)[C@@H](CO)N2Cc1ccccc1	none
c1ccc(CN2C[C@@H]3N[C@H](C2)C3c2ccc(-c3ccccc3)cc2)cc1 (some centres not stated)	none
COc1ccc(NC(=O)Nc2ccc3c(c2)C(=O)N([C@@H](C)CO)C[C@@H](C)[C@@H](CN(C)C(=O)Nc2c(C)noc2C)OCCCC[C@@H](C)O3)cc1	none
C[C@@H]1CCCCO[C@H](CN(C)C(=O)Nc2ccc(C(F)(F)F)cc2)[C@H](C)CN([C@@H](C)CO)C(=O)c2cc(NC(=O)NC3CCCCC3)ccc2O1	none
C[C@H]1CN([C@@H](C)CO)C(=O)c2cccc(NC(=O)CCCCCC(=O)Nc3ccccc3N)c2O[C@H]1CN(C)Cc1ccncc1	none
O=C(Nc1ccccc1)N1C[C@@H]2N[C@H](C1)C2c1ccc(-c2cccnc2)cc1 (some centres not stated)	none
O=C(O)C[C@@H]1CC[C@H](NC(=O)Nc2ccccc2)[C@@H](CO)O1	none (no result: C diff HTS)
CN1c2ccc(Br)cc2[C@H]2[C@H](CCN2C(=O)Nc2ccc(F)cc2)[C@@H]1CO	C diff HTS -94.4
COc1ccc(S(=O)(=O)N(C)C[C@@H]2Oc3cc(C#CC4CCCCC4)ccc3S(=O)(=O)N([C@@H](C)CO)C[C@H]2C)cc1	Pf Dd2 inh -84 (no result: C diff HTS)
C[C@@H]1CCCCO[C@H](CN(C)Cc2ccc(C(=O)Nc3ccccc3N)cc2)[C@@H](C)CN([C@H](C)CO)C(=O)c2cc(NS(=O)(=O)c3ccccc3)ccc2O1	Pf Dd2 inh -89
CC(C)NC(=O)N(C)C[C@H]1Oc2ccc(NC(=O)Cc3ccccc3)cc2C(=O)N([C@@H](C)CO)C[C@@H]1C	none
C[C@H]1CN([C@@H](C)CO)C(=O)c2cccc(NS(=O)(=O)c3cccs3)c2O[C@H]1CN(C)Cc1ccc(Cl)c(Cl)c1	none
COc1ccc(CN2CC3(CN(C(=O)Cc4ccccc4)C3)c3c([nH]c4cc(OC)ccc34)[C@@H]2CO)cc1	Pf Dd2 inh -86
O=C(Nc1ccccc1)N1CCCCN2[C@H](CO)[C@H](c3ccc(C#Cc4ccccc4)cc3)[C@@H]2C1	none
CC(C)NC(=O)N(C)C[C@H]1Oc2ncc(C#Cc3ccccc3F)cc2C(=O)N([C@@H](C)CO)C[C@@H]1C	Pf Dd2 inh -82
COc1ccc(S(=O)(=O)Nc2ccc3c(c2)C(=O)N([C@@H](C)CO)C[C@H](C)[C@H](CN(C)S(=O)(=O)c2ccc(Cl)cc2)OCCCC[C@H](C)O3)cc1	none
COc1cccc(S(=O)(=O)N2CCC3(CC2)CN[C@H](CO)c2[nH]c4cc(OC)ccc4c23)c1	Pf Dd2 inh -87.8
C[C@@H]1CN([C@@H](C)CO)C(=O)c2cc(NC(=O)Nc3ccccc3)ccc2O[C@@H]1CN(C)Cc1ccc(C(F)(F)F)cc1	none
C[C@H](CO)N1C[C@H](C)[C@H](CN(C)C)Oc2ncc(C#Cc3ccccc3)cc2C1=O	none
CN1c2ccc(C#Cc3cccnc3)cc2[C@@H]2[C@@H](CCN2C(=O)C2CCCC2)[C@@H]1CO	none
C[C@@H]1CN([C@H](C)CO)C(=O)c2cc(NC(=O)Nc3ccc4c(c3)OCO4)ccc2O[C@@H](C)CCCCO[C@@H]1CN(C)S(=O)(=O)c1cccs1	Pf Dd2 inh -91.7
O=C(C[C@@H]1C[C@@H]2c3cc(NC(=O)Nc4ccc(F)cc4)ccc3O[C@@H]2[C@@H](CO)O1)NCC1CC1	none

Assay outcomes as filed in PubChem BioAssay.
